From PubChem BioAssay (NCI)
The panel holds about 83,000 compounds, 20% with a hit somewhere; the sample as a whole holds those more often.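 Single-dose data. Exposure time 48 hours. Values below 10 considered active.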 Unmarked numbers belong to inactive results. Active and inactive are the calls of the source.

How the values were obtained:
Experiment in all cases: NCI-60 one-dose screen, 48 h (100 = growth as untreated, 0 = no growth, -100 = all killed)
HCT-15 colon = settings: 10 µM unless noted
HT29 colon = settings: 10 µM unless noted
SNB-75 CNS = settings: 10 µM unless noted
SNB-19 CNS = settings: 10 µM unless noted
U251 CNS = settings: 10 µM unless noted
PC-3 prostate = settings: 10 µM unless noted
SK-MEL-5 melanoma = settings: 10 µM unless noted
UACC-62 melanoma = settings: 10 µM unless noted
LOX IMVI melanoma = settings: 10 µM unless noted
SK-MEL-28 melanoma = settings: 10 µM unless noted
EKVX NSCLC = settings: 10 µM unless noted
SN12C renal = settings: 10 µM unless noted
UO-31 renal = settings: 10 µM unless noted
TK-10 renal = settings: 10 µM unless noted
ACHN renal = settings: 10 µM unless noted
CAKI-1 renal = settings: 10 µM unless noted
A498 renal = settings: 10 µM unless noted
CCRF-CEM leukemia = settings: 10 µM unless noted
MOLT-4 leukemia = settings: 10 µM unless noted
SK-MEL-2 melanoma = settings: 10 µM

Structure (SMILES) | growth (HCT-15 colon) | growth (HT29 colon) | growth (SNB-75 CNS) | growth (SNB-19 CNS) | growth (U251 CNS) | growth (PC-3 prostate) | growth (SK-MEL-5 melanoma) | growth (UACC-62 melanoma) | growth (LOX IMVI melanoma) | growth (SK-MEL-28 melanoma) | growth (EKVX NSCLC) | growth (SN12C renal) | growth (UO-31 renal) | growth (TK-10 renal) | growth (ACHN renal) | growth (CAKI-1 renal) | growth (A498 renal) | growth (CCRF-CEM leukemia) | growth (MOLT-4 leukemia) | growth (SK-MEL-2 melanoma)
C[C@@H]1COCCN1c1cc(C2([S@](C)(=N)=O)CC2)nc(-c2ccnc3[nH]ccc23)n1 | 31.7% | 13.4% | 31.1% | 28% | 32.2% | 50.7% | 21.4% | 23.7% | 2.37% (active) | 70.7% | 54.2% | 41% | 13.2% | 42.9% | 7.85% (active) | 28.9% | -21.2% (active) | 7.78% (active) | 7.26% (active) | –
Cc1nn(-c2ccccc2)c2c1N=c1s/c(=C\c3cn(-c4ccccc4)nc3-c3ccc(Cl)cc3)c(=O)n1C(C)N2 (stereo not drawn) | 85.8% | 94.3% | 86.4% | 98.9% | 85.2% | 82.4% | 85% | 106% | 87.6% | 118% | 84.8% | 91.5% | 70.1% | 152% | 83.7% | 83.6% | 123% | 110% | 95.3% | –
C=CCN1C(=O)c2cccc3c(-c4ccc5c(c4)ncn5C4CCCCC4)ccc(c23)C1=O | 44.9% | 23.4% | 50.2% | 76.1% | 52% | 22.8% | -27.8% (active) | 44% | 50.3% | 76.7% | 52.9% | 61.5% | 34.5% | 69.9% | 55.3% | 52.2% | 76.9% | 33% | 5.4% (active) | –
CCN1CCN(Cc2ccc(-c3cc4c(N[C@H](C)c5ccccc5)ncnc4[nH]3)cc2)CC1 | 50.1% | 4.82% (active) | 75.1% | 46.2% | 56.8% | 41.3% | 59.8% | 7.59% (active) | 13.5% | 16.7% | 41.8% | 25% | 13.5% | 2.14% (active) | 9.72% (active) | 21.7% | 25.4% | 25.4% | 37.8% | –
COCc1c(-c2ccc(NC(=O)Nc3cc(C(F)(F)F)ccc3F)c(F)c2)c2c(N)ncnn2c1CN1CCOCC1 | -21% (active) | -26.8% (active) | -95.8% (active) | -14.9% (active) | -35.5% (active) | -25.4% (active) | -78.9% (active) | -38.8% (active) | -81.7% (active) | -6.65% (active) | -25.4% (active) | -10.8% (active) | -20% (active) | -43% (active) | -1.81% (active) | -11.4% (active) | -64.3% (active) | 5.76% (active) | -5.86% (active) | –
Cc1ccc(-[n+]2c3cc(N)c(C)cc3nc3cc(C)c(Nc4ccccc4)cc32)cc1 | -69.8% (active) | -73.9% (active) | -68.5% (active) | -82.3% (active) | -75.1% (active) | -29.1% (active) | -100% (active) | -73.5% (active) | -100% (active) | -69.6% (active) | -22.6% (active) | -70.6% (active) | -86.8% (active) | -18.4% (active) | -92% (active) | -42.2% (active) | -84.5% (active) | 1.93% (active) | -2.02% (active) | –
N#Cc1c(NC(=O)c2ccco2)[n+]([O-])c2cc(F)c(F)cc2[n+]1[O-] | 70.5% | 93.6% | 83.3% | 85.7% | 92.3% | 80.7% | 61.3% | 88.4% | 83.4% | 94.5% | 109% | 94.9% | – | 80.2% | 97.8% | – | – | 67.2% | 75% | 97.2%
ClCc1ccc(-c2ccc(Cn3cnc4c(Cl)nc(Cl)nc43)cc2)cc1 | -44.3% (active) | 0.0492% (active) | -26.9% (active) | 0.603% (active) | -79.2% (active) | -95.6% (active) | -67.7% (active) | -13.6% (active) | -70.8% (active) | -29.4% (active) | -57.9% (active) | 26.1% | – | -67.8% (active) | – | -98.8% (active) | – | -31.1% (active) | 4.29% (active) | 46.1%
C[C@@H]1COC(Nc2ccc3ncnc(Nc4ccc(OCc5nccs5)c(Cl)c4)c3c2)=N1 | 29.2% | 14.8% | 27.9% | 67.8% | 42.3% | 8.43% (active) | -39% (active) | 23.5% | 17.8% | 29.8% | 32.2% | 53.8% | 18.7% | 20.4% | 23.3% | 36.4% | 22.5% | 24.7% | 18.4% | –
Clc1ccc(/C=C/c2cc(N3CCOCC3)c3cc(Cl)c(Cl)cc3n2)cc1 | 97.4% | 93.1% | 69.7% | 108% | 81.4% | 37.2% | 93.9% | 98.6% | 99.6% | 105% | – | 20.1% | 12.5% | 92.8% | 94.3% | 78.6% | 67.7% | 4.25% (active) | 1.45% (active) | 104%
O=C1OCC2=C1C(c1cccc(F)c1)c1cc3c(cc1N2CCO)OCCO3 (stereo not drawn) | 9.75% (active) | 4.94% (active) | 27.3% | 18.6% | 17.8% | 24.8% | 8.33% (active) | 33% | 31.4% | 44.8% | 37.5% | 31% | 42.1% | 57.7% | 23.9% | 31.8% | 13.4% | 7.52% (active) | 7.49% (active) | –
ClCc1ccc(-c2ccc(Cn3cnc4nc(Cl)nc(Cl)c43)cc2)cc1 | -5.13% (active) | -8.13% (active) | -2.49% (active) | 6.84% (active) | -69.9% (active) | -9.15% (active) | -85.1% (active) | -20.5% (active) | -82.6% (active) | 1.02% (active) | 82.7% | -29.8% (active) | – | -28.4% (active) | 5.65% (active) | -93.6% (active) | – | -48.5% (active) | -42.5% (active) | 65.8%
COc1cc(Nc2ncc(F)c(Nc3ccc4c(n3)NC(=O)C(C)(C)O4)n2)cc(OC)c1OC | 53.3% | 12.3% | -7.82% (active) | 64.6% | 48.5% | 51.9% | 71.8% | 58% | 9.51% (active) | 67.1% | 52.4% | 36.6% | 2.95% (active) | 27.2% | 5.32% (active) | 9.51% (active) | -43.9% (active) | 61% | 52.4% | –
Cc1ccc(-c2cc3c(SCC(=O)Nc4cc(C(F)(F)F)ccc4Cl)nccn3n2)cc1 | 20.1% | -18.8% (active) | 95.3% | 102% | 60% | 41.1% | 48.1% | 97.5% | -6.48% (active) | 84.8% | – | 73.6% | 30.4% | 91.3% | 40.4% | 30.2% | 71.3% | 20.3% | 5.39% (active) | 85.4%
CC1(C)NC(=O)c2[nH]c3c(Cl)c(Cl)ccc3c2C1C#N (stereo not drawn) | 87.9% | 78.2% | 75.7% | 87.5% | 81.7% | 79.6% | 8.85% (active) | 73.1% | 85.5% | 103% | 67.2% | 89.5% | – | 63.2% | 78.6% | 49.8% | – | 70.3% | 62% | 80.6%
COc1ccc2c(OCc3nnc4ccc(-c5ccccc5)nn34)ccnc2c1 | 96.9% [2.5 µM] | 94.1% [2.5 µM] | 93.5% [2.5 µM] | 106% [2.5 µM] | 110% [2.5 µM] | 96.9% [2.5 µM] | 91.9% [2.5 µM] | 108% [2.5 µM] | 2.5% [2.5 µM] (active) | 111% [2.5 µM] | 104% [2.5 µM] | 104% [2.5 µM] | 74.6% [2.5 µM] | 93.7% [2.5 µM] | 97.2% [2.5 µM] | 74.6% [2.5 µM] | 89.1% [2.5 µM] | 102% [2.5 µM] | 72.7% [2.5 µM] | –
